Our source for the Potency values is PubChem BioAssay (Tox21).

Inconclusive results are not listed. A call without a number means that no potency is given here. The source made the active and inactive calls. Calls follow the shape of the dose curve; as a rule, active = well fitted cell-killing curve with a large enough effect in the repeat runs; inconclusive = weak or mixed curves, or effect the other way; inactive = flat fitted curve, though single readings scatter.
Potency is read from the fitted curve at half-maximal effect.

The nature of the test: Nuclear factor erythroid 2-related factor 2/antioxidant responsive element (Nrf2/ARE) small molecule agonists: qHTS cell viability counter screen in human keratinocytes (AID 1919968). Also: nearly all actives have a fitted effect of over 55% in size. The settings on record: KeratinoSens HaCaT ARE cells viability, CellTiter-Fluor, 24 h; series mostly up to 92.4 µM. An excerpt:
U.S. Tox21 Program National Center for Advancing Translational Sciences [NCATS] Division of Preclinical Innovation [DPI] U.S. Environmental Protection Agency [EPA] National Institutes of Environmental Health Sciences [NIEHS] National Toxicology Program [NTP] U.S. Food and Drug Administration [FDA] Tox21 Assay Overview: Oxidative stress has been implicated in the pathogenesis of a variety of diseases ranging from cancer to neurodegeneration. The antioxidant response element (ARE) signaling pathway plays an important role in the amelioration of oxidative stress. The KeratinoSens (Givaudan, Switzerland) is an in vitro test method which quantifies luciferase induction as a measure of activation of Keap1-Nrf2-antioxidationt/electrophile response element (ARE) dependant pathway in HaCaT human keratinocytes stably transfected with a selectable plasmid. The KeratinoSens assay is a cell-based assay with a reporter cell line to detect potential skin sensitizers by their ability to induce the Nrf2/ARE-response. The activation of the report gene under culture conditions can be detected by ONE-Glo Luciferase Assay System (Promega, Madison, WI). This cell line has been used to screen the Tox21 10K compound library to identify agonists that induce oxidative stress. The cytotoxicity of the Tox21 compound library against the KS-ARE cell line was tested in parallel by measuring the cell viability using CellTiter- Fluor assay system (Promega, Madison, WI) in the same wells.
Tox21 Assay Protocol Summary: HaCaT derived cell line KeratinoSens were dispensed at 1,500 cells/5uL/well in 1536-well white wall/solid bottom plates using a Multidrop Combi (ThermoFisher Scientific, Waltham, MA) dispenser. After the assay plates were incubated at 37 C/5% CO2 for 5 h, 23 nL of compounds dissolved in DMSO, positive controls or DMSO only was transferred to the assay plate by a pintool workstation (Kalypsys, San Diego, CA). The plates were incubated at 37 C/5% CO2 for 23 h, followed by addition of 1uL/well of CellTiter-Fluor reagent into the assay plates using a Flying Reagent Dispenser (Aurora Discovery, San Diego, CA) for cell viability readout that measures cytotoxicity. After 1 h incubation at 37 C/5% CO2 the fluorescence intensity was measured using a ViewLux (PerkinElmer, Shelton, CT) plate reader.
As to `ClCCCCl`, the Potency entry was “inactive”.

For the molecule `CC(Cl)C(C)Cl` (stereo not given), the Potency result is “inactive”.

For `CCOP(=S)(OCC)OC(Cl)C(Cl)(Cl)Cl` (stereo not given), the Potency entry is “inactive”.

For the molecule `CC1=C2C[C@H]3[C@@H](CC=C4C[C@@H](O)CC[C@@]43C)[C@@H]2CC[C@]12O[C@@H]1C[C@H](C)CN[C@H]1[C@H]2C`, the Potency was 11.9 µM (active).

With `CC(C)(C)c1ccc(CCOc2ncnc3ccccc23)cc1`, the Potency result was “inactive”.

As to `O=C(O)c1cccc(Cl)c1`, the Potency entry is “inactive”.

Consider `CCOC(=O)C(Cl)Cc1cc(-n2nc(C)n(C(F)F)c2=O)c(F)cc1Cl` (stereo not given), for which the Potency result was “inactive”.

With `O=C(O)CCCCCCNC1c2ccccc2CCc2ccccc21`, the Potency result is “inactive”.

`O=C(Cl)C(Cl)(Cl)Cl`: the Potency result was “inactive”.

`CCN1CCCC1CNC(=O)C(O)(c1ccccc1)c1ccccc1` (stereo not given): the Potency entry is “inactive”.

Regarding `O=NN(CCO)CCO`, the Potency result is “inactive”.

`CC(C)=CCOc1c2occc2cc2ccc(=O)oc12`: the Potency result was “inactive”.

Consider `c1cncc([C@@H]2CCCCN2)c1`, for which the Potency entry was “inactive”.

Turning to `CCOc1cc(OP(=S)(OC)OC)nc(CC)n1`, the Potency result is “inactive”.

Turning to `CN(C)CCc1c[nH]c2ccccc12`, the Potency entry was “inactive”.

As for `COC(=O)C(c1ccccc1)C1CCCCN1` (stereo not given), the Potency entry is “inactive”.

With `COP(=O)(OC)O/C(C)=C/C(=O)N(C)C`, the Potency entry was “inactive”.

Take `CCCC(C)C1(CC)C(=O)N=C(S)NC1=O` (stereo not given): the Potency entry is “inactive”.

With `CCO[C@H]1O[C@@H]2OC3(C)CC[C@H]4[C@H](C)CC[C@@H]([C@H]1C)[C@@]24OO3`, the Potency result is “inactive”.

Take `O=C1c2ccccc2C(=O)C1C(=O)C(c1ccccc1)c1ccc(Cl)cc1` (stereo not given): the Potency is 15.4 µM (active).

Regarding `CCOC(=O)CCl`, the Potency entry is “inactive”.

`Cc1ccccc1`: the Potency entry is “inactive”.

As for `N#CC(C#N)=Cc1ccc(O)c(O)c1`, the Potency entry was “inactive”.

For `[Cl][Sb]([Cl])[Cl]`, the Potency entry is “inactive”.

`COC1=CC(=O)O[C@@H](/C=C/c2ccc3c(c2)OCO3)C1`: the Potency result was “inactive”.

Regarding `N[C@@H](Cc1ccc(Oc2cc(I)c(O)c(I)c2)c(I)c1)C(=O)O`, the Potency entry was “inactive”.

As to `CCCCc1ccc(O)cc1`, the Potency result is “inactive”.

For the molecule `Oc1ccc2[nH]cc(CCCCN3CC=C(c4ccccc4)CC3)c2c1`, the Potency entry was “inactive”.

Regarding `Cc1ccc(-c2c(Cl)nc(C#N)n2S(=O)(=O)N(C)C)cc1`, the Potency is 15.3 µM (active).

Consider `Clc1ccc(CO/N=C(\Cn2ccnc2)c2ccc(Cl)cc2Cl)c(Cl)c1`, for which the Potency was 23.7 µM (active).

In the case of `CC(=O)Nc1ccc2c(c1)Cc1ccccc1-2`, the Potency result was “inactive”.

Take `COc1cccc2c1C(=O)c1c(O)c3c(c(O)c1C2=O)C[C@@](O)(C(=O)CO)CC3OC1CC(N2CCOC(OC)C2)C(O)C(C)O1` (stereo not given in full): the Potency was 7.5 µM (active).

Regarding `CCCCP(CCCC)CCCC`, the Potency entry was “inactive”.

Consider `COC(=O)COc1ccc(Cl)cc1Cl`, for which the Potency entry was “inactive”.

`CCOC(C(=O)OCCN(C)C)(c1ccccc1)c1ccccc1`: the Potency result was “inactive”.

As to `Oc1ccc(C2(c3ccc(O)cc3)c3ccccc3-c3ccccc32)cc1`, the Potency is 30.6 µM (active).

`Nc1c(Cl)c(F)nc(OCC(=O)O)c1Cl`: the Potency result is “inactive”.

Take `O=[N+]([O-])c1ccc(F)c([N+](=O)[O-])c1`: the Potency is 27.6 µM (active).

Regarding `Cc1nnc2n1-c1sc(CCC(=O)N3CCOCC3)cc1C(c1ccccc1Cl)=NC2`, the Potency result is “inactive”.

With `O=c1[nH]c2ccccc2n1CCCN1CCC(n2c(=O)[nH]c3cc(Cl)ccc32)CC1`, the Potency entry was “inactive”.
